Experimental data taken from PubChem BioAssay AID1159580 (chemical genetic matrix, 2015).
Values joined by “and” are separate entries in the source; they are usually repeats but may differ in a detail not shown here. Equal entries are not always repeated. In all, about 5,500 compounds went through this assay and about 2,000 (36%) were called active. Not shown: some 18% with an inconclusive outcome. No stated cut-off is given here; in the data, active means normalized growth mostly below about 0.91 (no sharp cut-off); inconclusive means no clear call, values can overlap the other calls; inactive means mostly above about 0.92. The list shows a part of the results.

Test: chemical genetic growth profiling, strain panel (AID 1159580);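 further: tested at 20 µM; growth read once vehicle control cultures reached saturation at 30 °C; 1 = growth at the plate median or of vehicle wells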
Conditions: S. cerevisiae deletion strains, growth OD

Measured: normalized growth

C[C@H]1CC2C([C@@H](O)C[C@@]3(C)C2CC[C@]3(O)C(=O)CO)[C@@]2(C)C=CC(=O)C=C12 (stereo partly specified)
inactive: locus YAL013W, strain DEP1, stronger effect = lower value 0.994 | locus YAL021C, strain ccr4, stronger effect = lower value 1.01 | locus YAL026C, strain drs2, stronger effect = lower value 1.02 | locus YAL030W, strain snc1, stronger effect = lower value 1 | locus YBL061C, strain skt5, stronger effect = lower value 0.991 | locus YBR009C, strain hhf1, stronger effect = lower value 1.01 | locus YBR021W, strain FUR4, stronger effect = lower value 0.972 | locus YBR023C, strain chs3, stronger effect = lower value 1.01 | locus YBR171W, strain sec66, stronger effect = lower value 0.993 | locus YBR229C, strain ROT2, stronger effect = lower value 0.993 | locus YBR231C, strain swc5, stronger effect = lower value 0.977 | locus YBR279W, strain paf1, stronger effect = lower value 1.01 | locus YCL011C, strain gbp2, stronger effect = lower value 1.03 | locus YCL016C, strain dcc1, stronger effect = lower value 1.01 | locus YCL029C, strain bik1, stronger effect = lower value 1.03 | locus YCL061C, strain MRC1, stronger effect = lower value 0.999 | locus YCL069W, strain vba3, stronger effect = lower value 0.993 | locus YCR088W, strain abp1, stronger effect = lower value 1 | locus YDL005C, strain med2, stronger effect = lower value 0.987 | locus YDL035C, strain GPR1, stronger effect = lower value 0.993 | locus YDL040C, strain nat1, stronger effect = lower value 1 | locus YDL074C, strain BRE1, stronger effect = lower value 1.02 | locus YDL101C, strain DUN1, stronger effect = lower value 1.01 | locus YDL134C, strain PPH21, stronger effect = lower value 0.996 | locus YDL185W, strain tfp1, stronger effect = lower value 1.01 | locus YDL192W, strain arf1, stronger effect = lower value 1.01 | locus YDR001C, strain nth1, stronger effect = lower value 1 | locus YDR069C, strain doa4, stronger effect = lower value 0.994 | locus YDR101C, strain arx1, stronger effect = lower value 1.02 | locus YDR137W, strain rgp1, stronger effect = lower value 0.993 | locus YDR150W, strain NUM1, stronger effect = lower value 0.988 | locus YDR159W, strain sac3, stronger effect = lower value 1.01 | locus YDR162C, strain NBP2, stronger effect = lower value 0.995 | locus YDR195W, strain ref2 0.934 | locus YDR297W, strain sur2, stronger effect = lower value 0.987 | locus YDR318W, strain mcm21, stronger effect = lower value 1.03 | locus YDR334W, strain swr1, stronger effect = lower value 0.997 | locus YDR335W, strain msn5, stronger effect = lower value 1 | locus YDR388W, stronger effect = lower value 1.02 | locus YDR392W, strain spt3, stronger effect = lower value 1.02 | locus YDR502C, strain sam2, stronger effect = lower value 1.01 | locus YEL003W, strain gim4, stronger effect = lower value 0.984 | locus YEL037C, strain rad23, stronger effect = lower value 1 | locus YEL061C, strain CIN8 (second series), stronger effect = lower value 1.01 | locus YEL061C, strain CIN8, stronger effect = lower value 0.993 | locus YER015W, strain faa2, stronger effect = lower value 1.01 | locus YER016W, strain bim1, stronger effect = lower value 1 | locus YER110C, stronger effect = lower value 1.01 | locus YER111C, strain swi4, stronger effect = lower value 1 | locus YER155C, strain BEM2 (second series), stronger effect = lower value 0.989 | locus YER155C, strain BEM2, stronger effect = lower value 0.996 | locus YER167W, strain BCK2, stronger effect = lower value 0.996 | locus YFR010W, strain ubp6, stronger effect = lower value 0.982 | locus YGL078C, strain dbp3, stronger effect = lower value 1.02 | locus YGL086W, strain mad1, stronger effect = lower value 0.999 | locus YGL167C, strain pmr1, stronger effect = lower value 0.988 | locus YGL173C, strain kem1, stronger effect = lower value 0.986 | locus YGL227W, strain vid30, stronger effect = lower value 0.992 | locus YGL240W, strain doc1, stronger effect = lower value 0.972 | locus YGL248W, strain PDE1, stronger effect = lower value 1 | locus YGL253W, strain hxk2, stronger effect = lower value 0.997 | locus YGR078C, strain PAC10, stronger effect = lower value 0.984 | locus YGR135W, strain pre9, stronger effect = lower value 1.04 | locus YGR229C, strain SMI1, stronger effect = lower value 0.986 | locus YGR252W, strain gcn5, stronger effect = lower value 0.947 | locus YHR013C, strain ard1, stronger effect = lower value 0.997 | locus YHR027C, strain rpn1, stronger effect = lower value 1 | locus YHR030C, strain SLT2, stronger effect = lower value 0.994 and 1.07 | locus YHR079C, strain IRE1 (second series), stronger effect = lower value 1.02 | locus YHR079C, strain IRE1, stronger effect = lower value 1.07 | locus YHR094C, strain hxt1, stronger effect = lower value 1.02 | locus YHR129C, strain ARP1, stronger effect = lower value 1 | locus YHR142W, strain chs7, stronger effect = lower value 0.997 | locus YHR200W, strain rpn10, stronger effect = lower value 1.01 | locus YIL066C, strain RNR3, stronger effect = lower value 1 | locus YIL073C, strain SPO22, stronger effect = lower value 1.01 | locus YIL125W, strain kgd1, stronger effect = lower value 1 | locus YIR030C, strain dcg1, stronger effect = lower value 1.02 | locus YJL092W, strain hpr5, stronger effect = lower value 0.989 | locus YJL095W, strain BCK1 (second series), stronger effect = lower value 0.997 | locus YJL095W, strain BCK1, stronger effect = lower value 1.03 | locus YJL115W, strain asf1, stronger effect = lower value 1 | locus YJL129C, strain trk1, stronger effect = lower value 0.987 | locus YJL134W, strain LCB3, stronger effect = lower value 1 | locus YJL154C, strain vps35, stronger effect = lower value 1.01 | locus YJL164C, strain tpk1, stronger effect = lower value 1.01 | locus YJL166W, strain qcr8, stronger effect = lower value 0.97 | locus YJL168C, strain set2, stronger effect = lower value 1.01 | locus YJL187C, strain SWE1 (second series), stronger effect = lower value 1.01 | locus YJR043C, strain POL32, stronger effect = lower value 1.01 | locus YJR066W, strain TOR1, stronger effect = lower value 1.02
